RN4220 kill = growth inhibition of S. aureus RN4220, primary screen, OD600; actives 0.33% (n = 330,000); inhibition, % (concentration not given with the values); 16 h; in the data active = inhibition above about 85%;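 also: plate controls were untreated cells for no effect and reference antibiotic for full effect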
RecA splice inh = Mtb RecA intein splicing inhibitors, primary screen, biochemical, fluorescence, HTS; cell-free RecA intein splicing; inhibition, % (test concentration not listed); actives 0.75% (n = 290,000); Protein RecA (Mycobacterium tuberculosis (strain ATCC 25618 / H37Rv)), P9WHJ3; in the data active = inhibition above about 30%;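 also: 0% = vehicle wells and 100% = reference inhibitor control wells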
Target sequence (P9WHJ3 whole entry, looked up, canonical isoform): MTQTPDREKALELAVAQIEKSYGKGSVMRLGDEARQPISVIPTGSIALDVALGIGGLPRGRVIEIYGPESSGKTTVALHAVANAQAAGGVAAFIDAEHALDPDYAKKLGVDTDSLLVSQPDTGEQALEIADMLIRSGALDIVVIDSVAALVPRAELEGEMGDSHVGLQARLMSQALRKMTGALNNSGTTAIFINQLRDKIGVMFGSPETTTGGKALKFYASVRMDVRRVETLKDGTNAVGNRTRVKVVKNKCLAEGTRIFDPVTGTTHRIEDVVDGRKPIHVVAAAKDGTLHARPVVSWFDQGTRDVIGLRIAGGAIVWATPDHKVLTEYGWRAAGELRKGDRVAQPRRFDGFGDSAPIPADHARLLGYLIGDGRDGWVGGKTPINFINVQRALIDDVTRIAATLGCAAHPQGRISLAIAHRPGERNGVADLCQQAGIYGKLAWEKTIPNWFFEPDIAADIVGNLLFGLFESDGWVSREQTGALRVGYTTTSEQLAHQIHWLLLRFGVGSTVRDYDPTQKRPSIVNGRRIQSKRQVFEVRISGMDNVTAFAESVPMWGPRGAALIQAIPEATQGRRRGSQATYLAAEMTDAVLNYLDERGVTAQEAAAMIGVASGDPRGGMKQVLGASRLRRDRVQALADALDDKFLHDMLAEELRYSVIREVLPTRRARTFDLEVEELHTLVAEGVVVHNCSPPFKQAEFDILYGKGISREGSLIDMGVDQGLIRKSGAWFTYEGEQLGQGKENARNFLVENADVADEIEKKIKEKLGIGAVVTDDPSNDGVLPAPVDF
ugtP null kill = growth inhibition of ugtP-null S. aureus, primary screen, RN4220 ugtP deletion, OD600. 16 h. growth inhibition, % (test concentration not listed). actives 0.54% (n = 330,000); in the data active = growth inhibition above about 68%;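 also: plate controls were untreated wells for no effect and antibiotic for full effect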
Mtb hypoxia inh = PubChem AID 1159583. fluorescence inhibition, % (no concentration beside the values). M. tuberculosis hypoxia-regulated fluorescent reporter, fluorescence. actives 0.1% (n = 300,000); in the data active = fluorescence inhibition mostly above about 23%, no sharp cut-off; inactive = mostly below about 17%
BJeLR viability = MLPCN primary cell-based screen for lethality selective to Ras in HRASV12 cells. BJeLR (HRASV12) viability, CellTiter-Glo ATP luminescence, 48 h. inhibition, % (concentration not given with the values). actives 0.17% (n = 300,000). AID 1554, 2009; in the data active = inhibition above about 50%
CCHF vOTU inh = CCHFV vOTU protease inhibitors, primary screen, biochemical, Pep-AMC substrate, fluorescence | actives 0.55% (n = 370,000) | Crimean-Congo hemorrhagic fever virus L polyprotein viral ovarian tumor (vOTU) protease … | AID 651958, 2012 | inhibition, % at 11.5 µM; in the data active = inhibition above about 30%; also: 0% = vehicle wells with enzyme and 100% = no enzyme wells
* hit, by the source's call; · = not tested or not shown. Sampled rows, rich in hits. Any-hit rate of the full collection: about 1.6%.

SMILES | RN4220 kill | RecA splice inh | ugtP null kill | Mtb hypoxia inh | BJeLR viability | CCHF vOTU inh
CCCOC(=O)C1C2C=C[C@]3(CN(CC4CCCO4)C(=O)C13)O2 (some centres not stated) | 9 | · | 3 | 9 | · | ·
Cc1cccc(C)c1NC(=O)C1CCCN1S(=O)(=O)c1ccccc1 (configuration not stated) | 4 | · | 5 | -3 | -1 | 1
COc1ccc(C2C3C(=O)N(C(C)(C)C)C(=O)C3[C@]3(CC(C)C)C(=O)N(c4ccccc4)C(=O)N23)cc1 (some centres not stated) | 2 | · | -1 | 9 | · | ·
CCOC(=O)c1cc2ccc3ccccc3c2s1 | 12 | 5 | 88* | 10 | -7 | 13
Cc1ccc(C(=O)ONc2ccc(N=O)cc2)cc1 | 1 | -5 | 100* | · | -9 | 5
COc1ccc(C2CC(=O)C=C(c3ccc(CNC(=O)OC(C)(C)C)cc3)C2)cc1 (configuration not stated) | -2 | · | -10 | 10 | · | ·
COc1ccc2sc(-c3ccccc3OC)c(C#Cc3cncn3C)c2c1 | 66 | · | 76 | 1 | · | 3
NS(=O)(=O)c1ccc(Nc2c([N+](=O)[O-])cncc2[N+](=O)[O-])cc1 | 96* | 9 | 90* | 4 | -6 | -6
COc1ccc(C2C=CCN(C(=O)Oc3ccccc3)CC(=O)N2Cc2ccc(F)cc2)cc1 (configuration not stated) | 4 | · | 7 | 0 | · | ·
CSC(=C[N+](=O)[O-])Nc1ccc(Cl)cc1 | 8 | · | 8 | 12 | · | ·
COc1ccc([N+](=O)[O-])cc1NC(=O)Nc1ccccc1 | 95* | -6 | 83* | -8 | 1 | 3
Cc1ccc(C)c(NC2=C(Cl)C(=O)OC2OC(=O)c2ccco2)c1 (configuration not stated) | 4 | 46* | -6 | 2 | 2 | -6
COc1ccc(CN(C)C(=O)c2ccc(NS(=O)(=O)c3ccccc3)cc2)c(OC)c1 | 2 | 2 | 45 | 4 | 0 | 16
O=C(Cn1nnc(-c2ccc(F)cc2)n1)Nc1cccc(S(=O)(=O)N2CCCC2)c1 | 0 | · | 3 | 35* | · | 7
CC(C)NC(=O)N(C)CC1Oc2c(NC(=O)C3CC3)cccc2C(=O)N(C(C)CO)CC1C (configuration not stated) | 8 | · | 15 | 2 | · | ·
Cc1cccc2[nH]c3c(N4CC=C(c5ccc(F)cc5)CC4)ncnc3c12 | 73 | · | 89* | 20 | -5 | 9
CCCc1[nH]nc2c1C(c1ccc(O)cc1OCC)C(C#N)=C(N)O2 (configuration not stated) | -3 | 78* | 2 | · | 5 | 10
CCOc1cc(/C=C2\CN(CC)C/C(=C\c3ccc(O)c(OCC)c3)C2=O)ccc1O | -2 | 1 | -12 | -9 | 57* | 7
N#CCn1c(CCl)nc2ccccc2c1=O | 5 | 38* | 3 | · | 4 | -3
COc1ccc(CN2C(=O)NC(=O)/C(=C/c3ccc([N+](=O)[O-])s3)C2=O)cc1 | · | 12 | · | · | 25 | 25
CCC(=O)Nc1ccc(N2CCCCC2)cc1 | 2 | -4 | 12 | 10 | -7 | 6
COc1ccc(CN2C=C3C(=O)C(C)(OC(=O)C4CCCC4)C(=O)C=C3C=C2c2ccsc2)cc1 (configuration not stated) | -1 | 2 | 0 | 18 | -6 | 9
CC(=NNc1ccc(Cl)c(Cl)c1)c1ccc(-n2ccnc2)cc1 | -13 | · | -5 | 0 | · | ·
CCOC(=O)c1cnc2ccc(C)cc2c1Sc1ccc(F)cc1 | -1 | 67* | 22 | · | -8 | 6
O=C(C=Cc1ccccc1)NCCSc1ccc(Cl)cc1 | 1 | · | 5 | 11 | · | ·
SMILES | RN4220 kill | RecA splice inh | ugtP null kill | Mtb hypoxia inh | BJeLR viability | CCHF vOTU inh
O=C(CC1CC=CCCC(Cc2ccc(F)cc2)C(=O)OCC(Cc2c[nH]c3ccccc23)NC1=O)NCCO (configuration not stated) | 5 | · | 2 | -1 | · | ·
Cn1nc([N+](=O)[O-])c(C(C#N)c2ccccn2)c(Cl)c1=O (configuration not stated) | 0 | 46* | 23 | 22 | · | -4
Cc1cccc(N2CCN(C(=O)c3ccc4c(c3)NC(=O)C(CSCc3ccc(F)cc3)N4)CC2C)c1 (configuration not stated) | · | 33* | · | · | -2 | ·
O=C(O)c1ccc(Cl)c(S(=O)(=O)NCc2ccco2)c1 | 17 | 0 | 5 | 2 | -8 | 0
CCN1C(=O)C2CCC3C(=NOC(C)c4cn(C(CO)Cc5ccccc5)nn4)CC(O)C(O)C3C2C1=O (configuration not stated) | 8 | · | 2 | -3 | · | ·
COC(=O)CC1=C(C(=O)OC)C2(C(=O)N(C)c3ccccc32)C(C#N)=C(N)O1 (configuration not stated) | 98* | · | 98* | 1 | 3 | 7
O=[N+]([O-])c1ccc(C=Nc2cccc3ccccc23)s1 | 98* | 1 | 97* | 11 | 2 | ·
Cc1[nH]c2ccc(-c3nnc(SCC(=O)c4ccccc4F)o3)cc2c1C | 18 | 3 | -23 | 14 | 6 | -1
COc1ccccc1C(=O)NCCC(=O)Nc1nc2ccccc2[nH]1 | 0 | 6 | 6 | 0 | 5 | 2
CC(c1ccc(O)cc1)(c1ccc(O)cc1)c1ccc(CCBr)cc1 | · | 31* | · | · | -5 | -13
NC(=NOC(=O)CCCOc1ccccc1)c1ccc(Br)cc1 | 4 | · | 0 | -4 | · | ·
C=CCOc1ccc2c(c1)CCC1C2CCC2(C)C(O)C(O)CC12 (configuration not stated) | -8 | · | 84* | -6 | · | 11
CCOC(=O)c1ccc(-c2c(-c3ccc4c(c3)OCO4)noc2-c2ccsc2)cc1F | -10 | -2 | 96* | 5 | 2 | 0
CN(C)CCCNc1c2ccccc2nc2ccccc12 | 4 | -47 | -11 | 9 | 69* | -190
COc1cc(OC)c(C(=O)C=Cc2ccc(OC)c(OC)c2)c(OC)c1 | 0 | · | -3 | 0 | · | 0
C#CCOCCOCCOCCNc1nc(N2CCOCC2)nc(N2CCN(C(=O)CCCCCCCCCCNC(=O)C(CO)n3cc(CCCCCN)nn3)CC2)n1 (configuration not stated) | 6 | · | 6 | 1 | · | ·
CC(C)CC(NC(=O)c1nc[nH]c1C(=O)NCc1ccc(CNC(=O)OC(C)(C)C)cc1)C(=O)OC(C)(C)C (configuration not stated) | 3 | · | -7 | -1 | · | ·
C=CCNc1nc(C(=O)OCC(=O)NCc2cccc(Cl)c2)cs1 | 5 | · | -1 | 34* | · | -7
COc1ccc(Nc2oc(COc3ccccc3F)nc2C#N)cc1 | 2 | 41* | 6 | · | -7 | 10

Compound activity: PubChem, several laboratories
